In the OligoGym collection:

These sequences were tested against SOHLH2 (assay: pooled miR-30 sensor sort-seq; sequence = guide strand). Conditions: shRNA.
Further: reference of the scale not given here.

| Sequence | sensor-assay potency score (higher = more potent) |
| --- | --- |
| TATATTTCACATAATCAACTGT | 0.64 |
| TATCGTGTCTACATGGATCTTC | 0.657 |
| TTGATGGAACTCTCACAGCTTC | -0.632 |
| TTCTCGAACTCTGACAACGAAG | -1.44 |
| TTTCTGTACAGTATCAGCCAGG | -0.773 |
| TTCAGTTAAAGCAATATCCATT | -0.431 |

Each sequence was assayed against SORCS2 in the same assay as above. Conditions: shRNA.

| Sequence | sensor-assay potency score (higher = more potent) |
| --- | --- |
| TAGAGCTTGCTCTCCTTTGTGT | 0.276 |
| TTTTACTCAACAAGGAGCGGGT | -0.478 |
| TTCTTTATATTCCACCAGCTGT | -1.25 |
| TATTCCTATAGACTTACACTAA | -0.686 |
| TTACTCAACAAGGAGCGGGTGC | -0.482 |
| TAGAAATTGTCGATGACGGTGG | 0.449 |
| TTTGGTCACTCGCTCTTGCAGA | -0.75 |
| TAGACTTACACTAACATCCCTG | 0.646 |
| TTCTTCTTTATATTCCACCAGC | -0.916 |
| TTGAGGACAACTTGTAGGGTGG | -0.426 |
| AAAGAAGATGTAATCGTCCTGC | 0.216 |
| TTTCCTTTTGAACTTGTAGAGG | -1.02 |

The sequences below were run against SOX21 in the same assay as above. Conditions: shRNA.

| Sequence | sensor-assay potency score (higher = more potent) |
| --- | --- |
| TAATCTTCGATAAAATTGCGAT | -0.606 |
| TCTATGTACATACAAACCGGGC | -1.15 |
| TTTGAGTCTAAAGTCGACTCAA | 0.154 |
| TAAATTAGAAGGTCACACTAGA | 0.55 |
| TTAACTTTGATATTCGCTCAAA | -0.537 |
| TAGTAGTTTGTTGTTGTTGTTT | -0.802 |
| ATGAACAGAGTGATAGTCGGAT | 0.0793 |
| TTAAATTAGAAGGTCACACTAG | 0.0223 |
| TTAATCTTCGATAAAATTGCGA | -0.173 |
| TTCTATGTACATACAAACCGGG | -0.494 |
| TTGAGTCTAAAGTCGACTCAAA | -1.13 |

Each sequence was assayed against SPAM1 in the same assay as above. Conditions: shRNA.

| Sequence | sensor-assay potency score (higher = more potent) |
| --- | --- |
| TTTCATTCCACAACCAGCTGAG | 0.0511 |
| TATTGTAACACCTTGCCCGGTG | -0.194 |
| ATACTAACAATGAACATTGTGG | -0.0586 |
| TAACAATGAACATTGTGGCAGA | -0.131 |
| TTGAGGTTCTTCTGTCTCCATG | -1.06 |
| TCTATCTTTGTAACTTGCCTTC | -0.492 |
| TTTTCCTTATACACACTCCTTG | -0.634 |
| TTGAATAGCAAAATTATCTGGG | 0.668 |
| TAATTGTCTAGGAGCAAGCAAG | -1.53 |
| TTTATTTCTACATTGAAGCAAC | -0.796 |
| TTTCCTTATACACACTCCTTGC | -0.862 |
